Test results published in PubChem BioAssay (EPA / NIEHS).
Inconclusive results are not listed. The source made the active and inactive calls. The calls were made as follows, unless noted: active = hit-call score of the fitted dose curve at least 0.9, where 1 is the maximum; inactive = score below 0.9.

Legend:
[1] = molecular target: human RAR-related Orphan Receptor gamma (RORg), RORC (gene 6097) (UniProt P51449); test: ATG_RORg_TRANS: Attagene TRANS-FACTORIAL HepG2 Assay for human RAR-related Orphan Receptor gamma (RORg) (AID 2283011; active = hit-call score of the fitted dose curve at least 0.9, where 1 is the maximum)
How it was run: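 Activity is scored as increase in GAL4-UAS reporter mRNA over DMSO, detected by fluorescent RT-PCR and capillary electrophoresis in HepG2 cells transiently expressing a RORg-Gal4 chimera, 24 h after dosing.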

[2] = molecular target: human Retinoid X Receptor beta (RXRb), RXRB (gene 6257) (UniProt P28702); test: ATG_RXRb_TRANS: Attagene TRANS-FACTORIAL HepG2 Assay for human Retinoid X Receptor beta (RXRb) (AID 2283013; active = hit-call score of the fitted dose curve at least 0.9, where 1 is the maximum)
How it was run: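 HepG2 cells transiently transfected with multiplexed reporter units driven by GAL4-UAS and exogenous chimeric NR-Gal4 proteins; treated 24 h. Reporter mRNA measured by RT-PCR, 6-FAM labelling and capillary electrophoresis; gain-of-signal fitted versus DMSO baseline.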

[3] = molecular target: human Thyroid Receptor alpha (THRa1), THRA (gene 7067) (UniProt P10827); test: ATG_THRa1_TRANS: Attagene TRANS-FACTORIAL HepG2 Assay for human Thyroid Receptor alpha (THRa1) (AID 2283014; active = hit-call score of the fitted dose curve at least 0.9, where 1 is the maximum)
How it was run: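 First, HepG2 cells receive multiple GAL4-UAS reporter units and the chimeric receptor. They are then dosed for 24 h, after which RNA is reverse-transcribed, amplified, labelled, HpaI-cut and sized by capillary electrophoresis; gain relative to DMSO is scored.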

[4] = read-out: E-selectin (Homo sapiens) (UniProt P16581); test: BSK_3C_Eselectin: BioMAP Diversity Plus: 3C Assay for Eselectin Biomarker Activity (AID 2283015); conditions: primary human endothelial cells (HUVEC); actives raise or lower the signal
How it was run: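 Human vascular endothelium from umbilical vein is exposed to test chemicals for 24 h. E-selectin levels are read by ELISA and compared with DMSO controls.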

[5] = read-out: Interleukin-1 alpha (IL1a), IL1A (gene 3552); test: BSK_BE3C_IL1a: BioMAP Diversity Plus: BE3C Assay for Interleukin-1 alpha (IL1a) Biomarker Activity (AID 2283016); conditions: primary human bronchial epithelial cells; actives raise or lower the signal
How it was run: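 Human primary bronchial epithelial cells (BE3C system) were dosed with compound and IL-1a measured by ELISA 24 h later. Activity was fitted bidirectionally against DMSO baseline; cytotoxicity was tracked in parallel cultures by SRB total-protein staining.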

[6] = read-out: Monocyte Chemoattractant Protein-1 (MCP1), CCL2 (gene 6347); test: BSK_3C_MCP1: BioMAP Diversity Plus: 3C Assay for Monocyte Chemoattractant Protein-1 (MCP1) Biomarker Activity (AID 2283017); conditions: primary human endothelial cells (HUVEC); actives raise or lower the signal
How it was run: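 Endothelial cells from human umbilical vein are dosed with chemical, cultured 24 h, then assayed for MCP-1 by ELISA; both increases and decreases are modelled against DMSO controls.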

[7] = read-out: Monocyte Chemoattractant Protein-1 (MCP1), CCL2 (gene 6347); test: BSK_4H_MCP1: BioMAP Diversity Plus: 4H Assay for Monocyte Chemoattractant Protein-1 (MCP1) Biomarker Activity (AID 2283018); conditions: primary human endothelial cells (HUVEC); actives raise or lower the signal
How it was run: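 Human umbilical vein endothelial cells (4H system) dosed with chemical; MCP-1 measured by ELISA 24 h after dosing. Bidirectional curve fitting against DMSO negative control as baseline; parallel SRB total-protein staining tracks overt cytotoxicity.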

[8] = read-out: Human Leukocyte Antigen - DR isotype (HLADR), HLA-DRA (gene 3122); test: BSK_3C_HLADR: BioMAP Diversity Plus: 3C Assay for Human Leukocyte Antigen - DR isotype (HLADR) Biomarker Activity (AID 2283019); conditions: primary human endothelial cells (HUVEC); actives raise or lower the signal;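 also: ELISA of cell-surface HLA-DR on HUVEC 24 h after dosing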
How it was run: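 Endothelial cells from human umbilical vein are treated with test chemical; after 24 h, HLA-DR levels are measured by ELISA. Data are fitted in both directions using DMSO as the baseline.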

[9] = read-out: Interleukin-8 (IL8), CXCL8 (gene 3576); test: BSK_3C_IL8: BioMAP Diversity Plus: 3C Assay for Interleukin-8 (IL8) Biomarker Activity (AID 2283020); conditions: primary human endothelial cells (HUVEC); actives raise or lower the signal
How it was run: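 Primary human umbilical vein endothelial cells (3C system) were exposed to test chemical for 24 h, then IL-8 was quantified by ELISA. Responses were fitted bidirectionally against DMSO vehicle as baseline.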

[10] = read-out: Monokine induced gamma interferon (MIG), CXCL9 (gene 4283); test: BSK_3C_MIG: BioMAP Diversity Plus: 3C Assay for Monokine induced gamma interferon (MIG) Biomarker Activity (AID 2283021); conditions: primary human endothelial cells (HUVEC); actives raise or lower the signal;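 as to AC50: MIG protein level measured by immunoassay in the treated endothelial cultures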
How it was run: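 Primary human umbilical vein endothelial cells in the 3C system were exposed to chemical for 24 h, after which MIG was quantified by ELISA. Activity was fitted bidirectionally against DMSO as negative control and baseline.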

[11] = molecular target: human Vitamin D Receptor (VDR), VDR (gene 7421) (UniProt P11473); test: ATG_VDR_TRANS: Attagene TRANS-FACTORIAL HepG2 Assay for human Vitamin D Receptor (VDR) (AID 2283022; active = hit-call score of the fitted dose curve at least 0.9, where 1 is the maximum)
How it was run: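 Fluorescence of labelled reporter cDNA fragments, resolved by capillary electrophoresis, gives mRNA induction after 24 h treatment of HepG2 cells carrying transfected Gal4-fusion reporter units. Activity is fitted in the positive direction with DMSO as baseline.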

[12] = BSK_3C_SRB: Viability Assessment in the BioMAP Diversity Plus: 3C Assay (AID 2283023); conditions: primary human endothelial cells (HUVEC);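 also: fitted both ways against DMSO so a hit may be signal rise or drop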
How it was run: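 Cells were dosed with chemical, cultured 24 h, fixed with 10% TCA, stained with 0.1% SRB and read at 560 nm. Human umbilical vein endothelium was used; DMSO served as negative control and baseline.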

[13] = read-out: Matrix Metallopeptidase 1 (MMP1), MMP1 (gene 4312); test: BSK_BE3C_MMP1: BioMAP Diversity Plus: BE3C Assay for Matrix Metallopeptidase 1 (MMP1) Biomarker Activity (AID 2283024); conditions: primary human bronchial epithelial cells; actives raise or lower the signal
How it was run: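 Primary human bronchial epithelial cells were dosed with test chemicals, and MMP1 levels were measured by ELISA 24 h later. Data were fitted bidirectionally against DMSO as the negative control and activity baseline.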

[14] = BSK_3C_Vis: BioMAP Diversity Plus: 3C Assay for Morphology Visualization (AID 2283025); conditions: primary human endothelial cells (HUVEC);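 also: fitted both ways so gain or loss versus DMSO counts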
How it was run: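 Human umbilical vein endothelial cells in the 3C system were imaged by light microscopy 24 h after chemical dosing to record cell morphology. Activity was fitted bidirectionally against DMSO as negative control and baseline; the endpoint serves as a background control.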

[15] = read-out: Pselectin, SELP (gene 6403); test: BSK_4H_Pselectin: BioMAP Diversity Plus: 4H Assay for Pselectin Biomarker Activity (AID 2283026); conditions: primary human endothelial cells (HUVEC); actives raise or lower the signal
How it was run: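 Primary human umbilical vein endothelial cells were exposed to test chemical for 24 h, then cell-surface P-selectin was quantified by ELISA. Activity was fitted bidirectionally against DMSO as negative control and baseline.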

[16] = BSK_4H_SRB: Viability Assessment in the BioMAP Diversity Plus: 4H Assay (AID 2283027); conditions: primary human endothelial cells (HUVEC);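 also: cells exposed to compound for 24 h before staining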;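 as to AC50: curves fitted both ways versus DMSO so AC50 may be loss or gain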
How it was run: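 Human umbilical vein endothelial cells, 24 h after chemical dosing; total protein measured by 0.1% sulforhodamine B staining after 10% TCA fixation, read at 560 nm. Bidirectional fitting against DMSO.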

[17] = BSK_BE3C_SRB: Viability Assessment in the BioMAP Diversity Plus: BE3C Assay (AID 2283028); conditions: primary human bronchial epithelial cells;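 as to AC50: fitted both ways so AC50 may mark signal gain or loss versus DMSO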
How it was run: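 Overt cytotoxicity was assessed as total protein in confluent human primary bronchial epithelial cultures 24 h after chemical addition, using 0.1% sulforhodamine B staining read at 560 nm.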

[18] = read-out: Thrombomodulin, THBD (gene 7056); test: BSK_3C_Thrombomodulin: BioMAP Diversity Plus: 3C Assay for Thrombomodulin Biomarker Activity (AID 2283029); conditions: primary human endothelial cells (HUVEC); actives raise or lower the signal
How it was run: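 Primary human umbilical vein endothelial cells (3C system) were exposed to chemical for 24 h, then thrombomodulin levels were measured by ELISA. Activity was fitted bidirectionally against the DMSO negative control as baseline.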

[19] = molecular target: Retinoic acid receptor RXR-alpha (Homo sapiens) (UniProt P19793); test: ATG_RXRa_TRANS: Attagene TRANS-FACTORIAL HepG2 Assay for human Retinoid X Receptor alpha (RXRa) (AID 2283012; active = hit-call score of the fitted dose curve at least 0.9, where 1 is the maximum)
How it was run: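 HepG2 cells transiently transfected with multiplexed GAL4-UAS reporter units and chimeric NR-GAL4 fusions, dosed 24 h. Reporter mRNA measured by RT-PCR, FAM labelling, HpaI digestion and capillary electrophoresis; gain-of-signal fitted relative to DMSO baseline.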

Measured: AC50

Sequence of E-selectin (Homo sapiens) (P16581 whole entry, looked up): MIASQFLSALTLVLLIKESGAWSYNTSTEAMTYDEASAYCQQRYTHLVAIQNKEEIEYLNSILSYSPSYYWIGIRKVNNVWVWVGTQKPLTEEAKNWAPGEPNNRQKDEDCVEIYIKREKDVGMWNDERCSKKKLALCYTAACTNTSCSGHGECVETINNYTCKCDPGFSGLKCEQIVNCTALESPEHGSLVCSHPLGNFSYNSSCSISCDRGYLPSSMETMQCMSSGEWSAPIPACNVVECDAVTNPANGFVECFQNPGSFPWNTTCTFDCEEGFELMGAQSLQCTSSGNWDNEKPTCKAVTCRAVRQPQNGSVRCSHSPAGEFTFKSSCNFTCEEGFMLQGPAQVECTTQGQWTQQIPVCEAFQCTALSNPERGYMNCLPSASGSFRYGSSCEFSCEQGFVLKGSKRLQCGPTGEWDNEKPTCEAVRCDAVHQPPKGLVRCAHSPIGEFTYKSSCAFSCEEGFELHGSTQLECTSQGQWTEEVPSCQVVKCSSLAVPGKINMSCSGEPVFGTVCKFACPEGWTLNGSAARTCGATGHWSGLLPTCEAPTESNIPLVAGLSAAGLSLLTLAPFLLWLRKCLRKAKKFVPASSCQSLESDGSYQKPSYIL
Sequence of human Retinoid X Receptor beta (RXRb), RXRB (gene 6257) (P28702 whole entry, looked up, the tested form may be a part): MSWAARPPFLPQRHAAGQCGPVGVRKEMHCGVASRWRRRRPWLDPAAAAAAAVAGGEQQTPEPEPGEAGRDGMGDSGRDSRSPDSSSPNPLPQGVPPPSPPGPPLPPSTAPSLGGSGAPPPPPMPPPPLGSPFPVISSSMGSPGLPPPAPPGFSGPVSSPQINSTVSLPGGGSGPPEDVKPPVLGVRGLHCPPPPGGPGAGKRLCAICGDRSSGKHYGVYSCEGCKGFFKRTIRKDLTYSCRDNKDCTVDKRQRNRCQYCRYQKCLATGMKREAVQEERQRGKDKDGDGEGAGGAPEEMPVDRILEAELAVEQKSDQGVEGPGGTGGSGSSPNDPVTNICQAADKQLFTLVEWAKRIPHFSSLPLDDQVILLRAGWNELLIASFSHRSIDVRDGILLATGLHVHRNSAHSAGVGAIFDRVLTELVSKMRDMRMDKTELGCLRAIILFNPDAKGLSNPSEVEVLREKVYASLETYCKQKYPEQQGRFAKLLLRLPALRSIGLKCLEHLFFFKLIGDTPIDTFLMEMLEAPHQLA
Sequence of human Vitamin D Receptor (VDR), VDR (gene 7421) (P11473 whole entry, looked up, the tested form may be a part): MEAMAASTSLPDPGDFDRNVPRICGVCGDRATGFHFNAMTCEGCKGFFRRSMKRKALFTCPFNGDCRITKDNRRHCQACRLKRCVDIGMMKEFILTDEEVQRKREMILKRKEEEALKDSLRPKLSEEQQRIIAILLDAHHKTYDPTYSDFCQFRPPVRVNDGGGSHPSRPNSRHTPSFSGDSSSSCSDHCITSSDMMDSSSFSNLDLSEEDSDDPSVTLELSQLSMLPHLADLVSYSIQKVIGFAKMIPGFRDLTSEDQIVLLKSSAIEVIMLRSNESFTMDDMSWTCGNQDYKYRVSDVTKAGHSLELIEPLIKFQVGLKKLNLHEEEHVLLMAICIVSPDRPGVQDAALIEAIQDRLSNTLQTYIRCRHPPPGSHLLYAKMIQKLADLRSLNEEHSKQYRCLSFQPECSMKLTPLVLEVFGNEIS
Sequence of Retinoic acid receptor RXR-alpha (Homo sapiens) (P19793 whole entry, looked up, the tested form may be a part): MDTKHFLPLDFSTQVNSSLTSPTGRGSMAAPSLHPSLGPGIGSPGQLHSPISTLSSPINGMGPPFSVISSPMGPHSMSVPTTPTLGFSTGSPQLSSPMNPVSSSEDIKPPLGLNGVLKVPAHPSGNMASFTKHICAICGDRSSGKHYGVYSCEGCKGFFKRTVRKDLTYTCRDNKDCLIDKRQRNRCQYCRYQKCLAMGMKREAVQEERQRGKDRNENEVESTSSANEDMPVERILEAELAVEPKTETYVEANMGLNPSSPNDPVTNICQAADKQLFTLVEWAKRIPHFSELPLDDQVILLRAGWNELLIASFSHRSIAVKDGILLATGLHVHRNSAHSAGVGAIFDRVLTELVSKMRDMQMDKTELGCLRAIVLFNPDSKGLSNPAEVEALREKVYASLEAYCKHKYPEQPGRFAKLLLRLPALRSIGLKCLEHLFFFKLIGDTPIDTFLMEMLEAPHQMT
Sequence of human RAR-related Orphan Receptor gamma (RORg), RORC (gene 6097) (P51449 whole entry, looked up, the tested form may be a part): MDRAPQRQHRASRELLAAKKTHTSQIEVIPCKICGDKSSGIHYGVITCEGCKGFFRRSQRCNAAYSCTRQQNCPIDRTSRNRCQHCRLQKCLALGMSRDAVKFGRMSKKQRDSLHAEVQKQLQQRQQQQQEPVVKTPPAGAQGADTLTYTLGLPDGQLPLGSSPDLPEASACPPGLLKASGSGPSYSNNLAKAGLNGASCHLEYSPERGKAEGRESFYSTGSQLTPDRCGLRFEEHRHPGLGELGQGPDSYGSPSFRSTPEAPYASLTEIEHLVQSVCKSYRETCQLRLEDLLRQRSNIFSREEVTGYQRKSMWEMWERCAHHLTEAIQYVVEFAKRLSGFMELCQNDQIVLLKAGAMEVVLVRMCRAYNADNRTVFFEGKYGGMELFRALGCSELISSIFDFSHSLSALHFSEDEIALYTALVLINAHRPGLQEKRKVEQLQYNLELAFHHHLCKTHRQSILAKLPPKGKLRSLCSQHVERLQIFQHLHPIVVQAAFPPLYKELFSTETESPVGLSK
Sequence of human Thyroid Receptor alpha (THRa1), THRA (gene 7067) (P10827 whole entry, looked up, the tested form may be a part): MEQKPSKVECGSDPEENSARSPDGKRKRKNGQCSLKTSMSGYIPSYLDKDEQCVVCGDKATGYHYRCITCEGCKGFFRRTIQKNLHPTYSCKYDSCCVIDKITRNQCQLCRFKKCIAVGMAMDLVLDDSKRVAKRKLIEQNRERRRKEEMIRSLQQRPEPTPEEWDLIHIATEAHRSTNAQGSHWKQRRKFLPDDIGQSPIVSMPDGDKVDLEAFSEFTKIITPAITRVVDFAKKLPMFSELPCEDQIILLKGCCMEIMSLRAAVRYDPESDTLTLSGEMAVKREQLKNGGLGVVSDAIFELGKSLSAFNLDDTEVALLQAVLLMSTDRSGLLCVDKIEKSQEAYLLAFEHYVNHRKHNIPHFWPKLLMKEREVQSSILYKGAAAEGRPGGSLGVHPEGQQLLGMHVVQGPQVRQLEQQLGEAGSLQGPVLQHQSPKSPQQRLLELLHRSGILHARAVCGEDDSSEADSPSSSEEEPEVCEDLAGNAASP

COc1cc(OC)nc(Sc2cccc(Cl)c2C(=O)O)n1
not listed: [19]
inactive: all other assays above

CCCOCC(=Nc1ccc(Cl)cc1C(F)(F)F)n1ccnc1
active: [4] 30.2 µM | [5] 33.5 µM | [6] 30.2 µM | [7] 24.9 µM | [9] 33.7 µM | [10] 35.1 µM | [12] 31 µM | [13] 34 µM | [14] 20 µM | [15] 29.8 µM | [16] 29 µM | [17] 20 µM | [18] 35 µM
inactive: [19] | [2]

CSc1nc(NC(C)C)nc(NC(C)C)n1
active: [12] 14 µM
not listed: [3]
inactive: all other assays above
